# Several values for one entry are separate records, joined by “and”; a condition that tells them apart may be missing. Equal values may be shown once. Inconclusive results are not listed. A structure can be active in one record and inactive in another. Activity calls are given as the source filed them. The calls were made as follows: active = hit-call score of the fitted dose curve at least 0.9, where 1 is the maximum; inconclusive = response in the unintended direction; inactive = score below 0.9.
# Assay: TOX21_p53_BLA_p3_viability: Viability Assessment in the Tox21 HCT-116 p53 Agonism Beta-lactamase Assay, Phase 3 (AID 2283593);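 also: cells exposed to compound for 16 h before reading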
# From the text: TOX21_p53_BLA_p3 is a cell-based, single-readout assay that uses HCT116, a human intestinal cell line, […] in a 1536-well plate.TOX21_p53_BLA_p3_viability is an assay readout measuring cellular ATP content and detected with CellTiter-Glo Luciferase-coupled ATP quantitation.TOX21_p53_BLA_p3_viability used a type of viability reporter where loss-of-signal activity can be used to understand changes in the cell viability. Furthermore, this assay endpoint can be referred to as a secondary readout, because this assay has produced multiple assay endpoints where this one serves a viability function. To generalize the intended target to other relatable targets, this assay endpoint is annotated to the cell cycle intended target family, where the subfamily is cytotoxicity.
# Thawing Method: Place 14 mL of pre-warmed thaw medium into a 15 mL of conical tub. Remove the vial of cells to be thawed from liquid nitrogen and thaw rapidly by placing at 37C in a water bath with gentle agitation for 1-2 minutes. Decontaminate the vial by wiping with 70% ethanol before opening in a biological safety cabinet. Transfer the vial contents drop-wise into 14 mL of thaw medium in a sterile 15-mL conical tub. Centrifuge cells at 900 rpm for 4 minutes and resuspend in thaw medium. Transfer contents to the T75 tissue culture flask containing Thaw Medium and place flask in a humidified 37C/5% CO2 incubator. Switch to growth medium at first passage.Propagation Method: Aspirate medium, rinse once in DPBS, add 0.25% Trypsin/EDTA and swirl to coat the cell evenly. Add an equal volume of Growth Medium to inactivate Trypsin after 2-3 minutes incubation at 37C. Centrifuge cells at 900 rpm for 4 minutes and resuspend in growth medium. Cell should be passage or fed at least twice a week.Assay Protocol: Harvest cells from culture in growth medium and resuspend in assay medium. 2.2 Dispense 4000 cells/5 uL/well into 1536-well black/clear bottom plates using a Multidrop dispenser. After the cells were incubated at 37C for 5 hours, 23 nL of compounds dissolved in DMSO were transferred to the assay plate by a PinTool resulting in a 217-fold dilution. Incubate the plates for 16 hours at 37C, 5% CO2. Add 1 uL of 6X LiveBLAzer FRET B/G (CCF4-AM) Substrate Mixture to each well using a BioRAPTR dispenser and incubate the plates at room temperature for 2 hours. Measure fluorescence intensity at 460 and 530 nm emission and 405 nm excitation by an Envision detector. Data is expressed as the ratio of 460nm/530nm emissions. Add 4 uL of Cell-titer Glo to each well using BioRAPTR and incubate the plates at room temperature for […]. For cell viability readout that measures cytotoxicity, 4 ul/well of CellTiter-Glo reagent was added into the assay plates using a Flying Reagent Dispenser. After 30 min incubation at room temperature, the luminescence intensity in the plates was measured using a ViewLux plate reader.
SMILES,outcome,AC50
Cc1cn([C@H]2C[C@H](O)[C@@H](CO)O2)c(=O)[nH]c1=O,inactive,–
COC(=O)C1CC(=O)C(C(=O)OC)CC1=O (stereo not given),inactive,–
Cc1cc(-n2nc3ccc(Cl)cc3n2)c(O)c(C(C)(C)C)c1,inactive,–
O=C(O)C(Cc1cc(I)c(O)c(I)c1)c1ccccc1 (stereo not given),inactive,–
Oc1c(I)cc(I)c2cccnc12,–,9.75 µM (active)
O=C(O)C(=O)Cc1c[nH]c2ccccc12,inactive,–
Cc1[nH]c(=O)c(C#N)cc1-c1ccc2nccn2c1,inactive,–
CC(C)(C)NC(=O)[C@@H]1CN(Cc2cccnc2)CCN1C[C@@H](O)C[C@@H](Cc1ccccc1)C(=O)N[C@H]1c2ccccc2C[C@H]1O,inactive,43 µM (active)
CC(=O)OCCN(CCOC(C)=O)c1ccc(N=Nc2ccc([N+](=O)[O-])cc2C#N)cc1,inactive,–
C[C@H]1C[C@H]2[C@@H]3CCC4=CC(=O)C=C[C@]4(C)[C@@]3(Cl)[C@@H](O)C[C@]2(C)[C@@]1(O)C(=O)CO,inactive,–
O=C1c2ccccc2S(=O)(=O)N1CCCCN1CCN(c2ncccn2)CC1,inactive,–
N#Cc1ccc(C(=O)O)cc1,inactive,–
OCC(O)[C@@H](O)[C@H](O)[C@H](O)CO[C@H]1O[C@H](CO)[C@@H](O)[C@H](O)[C@H]1O (stereo not given in full),inactive,–
CCOC(=O)/C=C(C)/C=C/C=C(C)/C=C/c1c(C)cc(OC)c(C)c1C,inactive,–
CCCCCCCCCCCCOCCOCCOCCOCCOCCOCCOCCOCCOCCO,–,27 µM (active)
CC1C(=O)CC2C3(C)CCC2(C(C)C(=O)O)C(=O)C13 (stereo not given),inactive,–
CC(C(=O)O)c1ccc(C(=O)c2ccccc2)s1 (stereo not given),inactive,–
C#C[C@]1(OC(C)=O)CC[C@H]2[C@@H]3CCC4=C[C@@H](OC(C)=O)CC[C@@H]4[C@H]3CC[C@@]21C,inactive,37.3 µM (active)
C[C@H](CCC(=O)O)[C@H]1CC[C@H]2[C@@H]3[C@H](O)C[C@@H]4C[C@H](O)CC[C@]4(C)[C@H]3CC[C@]12C,inactive,–

SMILES,outcome,AC50
c1ccc(CC2=NCCN2)cc1,inactive,–
CC(COc1ccccc1)N(CCCl)Cc1ccccc1 (stereo not given),inactive,54.6 µM (active) and 79.1 µM (active)
C[C@H](/C=C/[C@H](C)C(C)(C)O)[C@H]1CC[C@H]2/C(=C/C=C3C[C@@H](O)C[C@H](O)C3)CCC[C@]12C,–,30 µM (active)
CCOc1ccccc1O[C@H](c1ccccc1)[C@H]1CNCCO1,inactive,–
CO[C@H]1C[C@H](O[C@@H]2/C(C)=C/C[C@@H]3C[C@@H](C[C@]4(CC[C@H](C)[C@@H](C5CCCCC5)O4)O3)OC(=O)[C@@H]3C=C(C)/C(=N/O)[C@H]4OC/C(=C\C=C\[C@@H]2C)[C@]43O)O[C@@H](C)[C@@H]1O,inactive,–
O=C(CCCCCCCCCCCCC1CCCC1)Nc1ccc(S(=O)(=O)c2ccc(NC(=O)CCCCCCCCCCCCC3CCCC3)cc2)cc1,inactive,–
CCCCCCCCCCCC(=O)[O][Sn]([CH2]CCC)([CH2]CCC)[O]C(=O)CCCCCCCCCCC,inactive,–
CCCCCCC(=O)O[C@H]1CC[C@H]2[C@@H]3CCc4cc(O)ccc4[C@H]3CC[C@]12C,inactive,–
CN(C)CCC(c1ccc(Cl)cc1)c1ccccn1 (stereo not given),inactive,–
O=c1[nH]cnc2[nH]cc(CN3CCCCC3)c12,inactive,–
NC(=S)N=Nc1ccc(NN=C(N)N)cc1,inactive,–
C1CCCC1,inactive,–
CCCCNc1cc(C(=O)O)cc(S(N)(=O)=O)c1Oc1ccccc1,inactive,–
CC(=O)O[C@H]1CC[C@@]2(C)C(=CC[C@H]3[C@@H]4CC[C@H](C(C)=O)[C@@]4(C)CC[C@@H]32)C1,inactive,–
CCCCNC1CC(C)(C)NC(C)(C)C1,inactive,–
CCCCCCCCCCCCCCCCC(C(=O)O)C(O)(CC(=O)O)C(=O)O (stereo not given),–,42.3 µM (active)
Nc1ccc(S(=O)(=O)Nc2cnc3ccccc3n2)cc1,inactive,–
CC(C)(C)NCC(O)c1ccc(O)c(CO)c1 (stereo not given),inactive,–

# Reference: PubChem BioAssay (EPA / NIEHS)
